The values below come from the supplement of paper PMC6555819.

In one assay the test system is PPARg DBDmut IVT, anti-PPARg (DBD mutation: PPARg1 K132A/R137A, NR concentration 270 nM). The experiment in a line: PBM binding z-score (relative to random genomic background probes); higher = stronger binding; sequences stand for … in GC…GCGATTGACAGCGTAGAATGAAGG
The method in brief: (§1)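 Scanned fluorescence from custom Agilent 4×180K protein-binding microarrays was regression-normalized. Binding z-scores use random background probes as reference. Ligand-free nuclear receptor dimers were incubated on the arrays for 1 h and detected with antibodies against each partner (one per run).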
For the sequence CATGCTAGGTCAATGGTCAGCTAAAGCAGCTCGC, the PBM binding z-score was -0.0398.
Consider TTACCAAGGTGAAGGTCGTTGACCCCTCTGTAGA, for which the PBM binding z-score is -0.567.
Take TTACCAGGGTGAGCTGAGGTCGTTGATCCAACTC: the PBM binding z-score was -0.726.
Still for that read-out and setting: to CCTACTGGGCCCTCAGGTCATTGATATCAACGTT belongs -0.58; to ACTAGCAGGCTAAGGGTCACTCAAGATTAGTCCG, -0.126.
Still for that read-out and setting: then TCTTTTAGATCAGCAGGTTAAGAAAGCTGGCCAA, with 0.837; and AGAATGAGGTTATTAAGTTCAGGGAATTGCGGTC, with 0.465.
Regarding CGGCCTAGGTCAGGGCCAGTATAGGAGGAACGTT, the PBM binding z-score was -2.32.
Regarding ACTATTAGTTGACTGAGGGCAACCGATACGACGC, the PBM binding z-score amounted to 0.733.
As to CATTACGGGTCACGAGGTTATAGCACGACGAGCG, the PBM binding z-score was determined as 1.78.
Same read-out and setting: to CTACCAAGGTGAACAAGGTCATTGATTACTATTC belongs 0.17; to TCTGCTAGTTCAGTTGGTCAGCTAACGAGCTGCC, -0.636.
For GCTAGTTGGTCAGTAAAAGGTCACAAACCGGTCG, the PBM binding z-score is -0.0957.
Same read-out and setting: to ATCGAGAGGTCGTGAGGTGAGTATACAGAAAGGC belongs 0.618; to CGTCCAAGGTCAAACGTCAGTGAAGAGATGACGG, -0.466; to ATTTCTAGGTAACCAAGTTCAGTGAATGCCGAAC, 3.03.
In turn, CGTCAAAGTTCACGGTAACGTAACAGAAAGCAGC showed a PBM binding z-score of 0.91.
Still for that read-out and setting: then TTACCAAGGTGAAAGGTCGTAGATGCACGCCTTG, with 0.00894; and ATATCTAGGTAACCAAGTTCAGTGAATGCCGAAC, with 1.43; and ATCTCAAGGTAAAGTTCAGTGAAAGATCGATAGA, with 1.27.
On the same count and under the same terms, then CCTACTGGGCCATCAGGGCATTGATATCAACGTT, with 0.588; and CCTATGAGTTGACCATAAGGGCAACCGAAGCTCG, with -0.386; and TCTGCTAGGTGAGTTGGTCAGCTAACGAGCTGCC, with -0.743.
In turn, GGAACGAGGGCAAAGTTGCTAGCATCTGTCGACG gave a PBM binding z-score of 0.105.
In the case of ATCGCTAGGTAAGACTCAGTTCAGTGAAGAACGC, the PBM binding z-score is -0.364.
Still for that read-out and setting: to ATCTCAAGGTAACAAGTTCAGTGAAAGAGAGGAC belongs 1.1; to CCTTACGGCTCACTGACAGGTTATAGCATTTGGA, -0.0527; to TCTATTGGTTGAAGGGCAACCGACGAGTCCGTTT, 0.266.
In turn, TCTATTAGTTGAAGCGCAACCGACGAGTCCGTTT yielded a PBM binding z-score of 1.23.
Still for that read-out and setting: then CGCCCAAGGTCATAGGAGGTCAGTGAAGACAGAT, with -0.0436; and ATATCTAGGTTAAGGGTCATTCAGGTTGGTTCGC, with 4.16; and CAAACTAGGTCACGAAAGGTCAAAGTAGAATGAC, with 3.25.
Same read-out and setting: to ACTATTAGTTGACTTAGGGCAACCGGTACGACGC belongs 0.218; to CAAACTAGGTCAAAGTCAAAGTCGGTTTGTGCCA, 3.93.
Same read-out and setting: to CCTACTGGGCCATTCAGAGGTCATTTATCATATG belongs 0.342.
For the sequence TCATATAGGTAAATGCTAGGTTAAAGTCCGATCT, the PBM binding z-score stood at 1.02.
The sequence TTACCAAGGTGAGGGTCGTTGATCCCTCTGTAGA had a PBM binding z-score of -0.428.
As to CCTAGCAGGCCAGGGTCAATCAAGCATTTCGCTT, the PBM binding z-score was -2.02.
TCTCAAAGTTCAAAGGTAACGTAAGTATCCACAC displayed a PBM binding z-score of 1.45.
The sequence ATATGTAGGTTATCGGGTCATTTAGTTTGCGCAT had a PBM binding z-score of 1.71.

A further assay relates to PPARg homodimer (NR concentration 180 nM). Described as above. The essentials:
as §1
Turning to CATGCTAGGTCAATGGTCAGCTAAAGCAGCTCGC, the PBM binding z-score worked out at 1.14.
Same read-out and setting: to TTACCAAGGTGAAGGTCGTTGACCCCTCTGTAGA belongs 2.99.
On the same count and under the same terms, then TTACCAGGGTGAGCTGAGGTCGTTGATCCAACTC, with 0.323; and CCTACTGGGCCCTCAGGTCATTGATATCAACGTT, with 0.88.
Same read-out and setting: then ACTAGCAGGCTAAGGGTCACTCAAGATTAGTCCG, with 1.94; and TCTTTTAGATCAGCAGGTTAAGAAAGCTGGCCAA, with 0.344.
AGAATGAGGTTATTAAGTTCAGGGAATTGCGGTC displayed a PBM binding z-score of 1.36.
The same measure, in the same setting: then CGGCCTAGGTCAGGGCCAGTATAGGAGGAACGTT, with -0.013; and ACTATTAGTTGACTGAGGGCAACCGATACGACGC, with 0.7.
CATTACGGGTCACGAGGTTATAGCACGACGAGCG: the PBM binding z-score was found to be 4.62.
Regarding CTACCAAGGTGAACAAGGTCATTGATTACTATTC, the PBM binding z-score was found to be 2.29.
On the same count and under the same terms, then TCTGCTAGTTCAGTTGGTCAGCTAACGAGCTGCC, with -1.77; and GCTAGTTGGTCAGTAAAAGGTCACAAACCGGTCG, with 2.9.
ATCGAGAGGTCGTGAGGTGAGTATACAGAAAGGC displayed a PBM binding z-score of 1.02.
Same read-out and setting: to CGTCCAAGGTCAAACGTCAGTGAAGAGATGACGG belongs 2.61.
On the same count and under the same terms, to ATTTCTAGGTAACCAAGTTCAGTGAATGCCGAAC belongs 1.16; to CGTCAAAGTTCACGGTAACGTAACAGAAAGCAGC, 2.72.
The sequence TTACCAAGGTGAAAGGTCGTAGATGCACGCCTTG came in with a PBM binding z-score of 2.17.
The same measure, in the same setting: then ATATCTAGGTAACCAAGTTCAGTGAATGCCGAAC, with 1.06.
Same read-out and setting: to ATCTCAAGGTAAAGTTCAGTGAAAGATCGATAGA belongs 1.71; to CCTACTGGGCCATCAGGGCATTGATATCAACGTT, -0.00622; to CCTATGAGTTGACCATAAGGGCAACCGAAGCTCG, 1.05.
Consider TCTGCTAGGTGAGTTGGTCAGCTAACGAGCTGCC, for which the PBM binding z-score is -1.59.
The same measure, in the same setting: to GGAACGAGGGCAAAGTTGCTAGCATCTGTCGACG belongs 0.354.
The same measure, in the same setting: then ATCGCTAGGTAAGACTCAGTTCAGTGAAGAACGC, with -0.443; and ATCTCAAGGTAACAAGTTCAGTGAAAGAGAGGAC, with 1.41; and CCTTACGGCTCACTGACAGGTTATAGCATTTGGA, with 0.157.
The same measure, in the same setting: to TCTATTGGTTGAAGGGCAACCGACGAGTCCGTTT belongs 1.09; to TCTATTAGTTGAAGCGCAACCGACGAGTCCGTTT, 0.5; to CGCCCAAGGTCATAGGAGGTCAGTGAAGACAGAT, 3.59.
Take ATATCTAGGTTAAGGGTCATTCAGGTTGGTTCGC: the PBM binding z-score was 4.9.
Still for that read-out and setting: then CAAACTAGGTCACGAAAGGTCAAAGTAGAATGAC, with 6.18; and ACTATTAGTTGACTTAGGGCAACCGGTACGACGC, with 0.403.
The sequence CAAACTAGGTCAAAGTCAAAGTCGGTTTGTGCCA displayed a PBM binding z-score of 1.7.
On the same count and under the same terms, to CCTACTGGGCCATTCAGAGGTCATTTATCATATG belongs 2.27.
On the same count and under the same terms, to TCATATAGGTAAATGCTAGGTTAAAGTCCGATCT belongs 1.14.
TTACCAAGGTGAGGGTCGTTGATCCCTCTGTAGA returned a PBM binding z-score of 0.109.
Same read-out and setting: to CCTAGCAGGCCAGGGTCAATCAAGCATTTCGCTT belongs 1.08; to TCTCAAAGTTCAAAGGTAACGTAAGTATCCACAC, 3.16.
Consider ATATGTAGGTTATCGGGTCATTTAGTTTGCGCAT, for which the PBM binding z-score was found to be 3.3.
